MEKK2 WT-MEK5: raises or lowers MEK5 binding to wildtype human MEKK2 PB1 domain. Q9Y2U5. bead flow cytometry, Alexa488-MEK5 binding to MEKK2 WT; actives lie on both sides. binding response (% of control), % at 10 µM. hit rate 1.1% among 290,000. AID 1531; in the data active means binding response below about 67% or above about 130%
TMEM16A act: activates or potentiates the mouse TMEM16A chloride channel. hit rate 0.3% among 340,000. HEK293 TMEM16A/YFP-H148Q/I152L, iodide quench fluorescence; hits give low values. AID 623877. Q8BHY3. B-score at 10 µM;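 active means fluorescence-ratio B-score plate-corrected deviation score at least 3 library SD below zero, with starting fluorescence score within 5 deviations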;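 further: channel opened by trigger with iodide after compound preincubation; score built on the fluorescence ratio of max minus min over baseline; more negative score means more quench and so TMEM16A activation or potentiation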
NTR1 agonist: activates human neurotensin receptor 1; NTR1-U2OS beta-arrestin-GFP spot imaging, agonist mode; activation, % at 20 µM; hit rate 0.17% among 330,000;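 active means activation at or above 40% of the spot to cytoplasm intensity ratio, with at least 20 cells analyzed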;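 further: 0% = DMSO without peptide and 100% = 100 nM NTR1 peptide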
MEKK3 PB1 HTS: modulators (inhibitors or enhancers) of MEK5 binding to human MEKK3 PB1 domain; Q99759; bead-based flow cytometry, Alexa488-MEK5 binding to MEKK3; actives lie on both sides; 0 = blocked by unlabeled MEK5, 100 = vehicle; binding response (% of control), % at 10 µM; hit rate 1.4% among 290,000; AID 1529;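 active means binding response more than 3 SD above or below the average of its plate-row segment, actives on both sides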;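 further: Alexa488 bead fluorescence after subtracting the streptavidin-only scavenger bead signal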
Target sequence (Q99759 whole entry, looked up, the tested form may be a part): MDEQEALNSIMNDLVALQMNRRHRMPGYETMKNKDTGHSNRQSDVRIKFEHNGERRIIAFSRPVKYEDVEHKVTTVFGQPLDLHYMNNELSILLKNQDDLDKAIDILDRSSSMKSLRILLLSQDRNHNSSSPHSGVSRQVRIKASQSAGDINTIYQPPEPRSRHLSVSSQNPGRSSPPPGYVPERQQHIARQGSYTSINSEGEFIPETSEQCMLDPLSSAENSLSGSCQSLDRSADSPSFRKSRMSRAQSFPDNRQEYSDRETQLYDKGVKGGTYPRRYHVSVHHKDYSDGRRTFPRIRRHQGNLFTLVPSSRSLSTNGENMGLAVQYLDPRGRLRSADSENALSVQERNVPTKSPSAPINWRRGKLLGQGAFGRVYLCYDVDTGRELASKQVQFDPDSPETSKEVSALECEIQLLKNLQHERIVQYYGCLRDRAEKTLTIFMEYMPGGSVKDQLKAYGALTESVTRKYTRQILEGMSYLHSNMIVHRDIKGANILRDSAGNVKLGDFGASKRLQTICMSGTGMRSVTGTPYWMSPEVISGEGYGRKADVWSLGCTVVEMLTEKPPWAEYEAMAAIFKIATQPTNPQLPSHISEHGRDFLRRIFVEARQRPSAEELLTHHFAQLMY
TMEM16A inh: inhibitors of mouse TMEM16A calcium-activated chloride channel. Q8BHY3. HEK293 TMEM16A/YFP iodide influx fluorescence, ionomycin. normalized B-score (activity score, 25-100; higher = stronger inhibition) at 10 µM. hit rate 1.2% among 310,000;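 active means ratio plate-corrected score three or more library SD toward inhibition, starting fluorescence score within five deviations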;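 further: score derived from kinetic fluorescence span divided by baseline fluorescence per well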
MEKK2mut PB1 HTS: signal of MEK5 binding to mutant human MEKK2 PB1 domain. bead flow cytometry, Alexa488-MEK5 binding to MEKK2 mutant. percent response, % at 10 µM. hit rate 0.35% among 290,000; in the data active means percent response above about 24%, passing the limit was not always enough
TMEM16A reconf: reconfirmed blocker of mouse TMEM16A calcium-activated chloride channel; shares compounds with TMEM16A inh; HEK293 TMEM16A/YFP-H148Q, iodide quench fluorescence; ionomycin added to raise cell calcium; inhibition, % at 10 µM; hit rate 39% among 2,300;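 active means mean duplicate percent inhibition, scaled so buffer wells are 0 and the reference blocker 100, over three buffer SD above buffer mean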
HEK293 Ca mobil: alters calcium mobilization in TMEM16A HEK293 cells, counter-screen. AID 652231. TMEM16A/YFP HEK293, Fluo4 calcium mobilization. hit rate 2% among 2,300. calcium response (% of ionomycin), % at 10 µM. shares compounds with TMEM16A inh;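 active means duplicate-averaged calcium signal over 20% of the ionomycin maximum, relative to buffer baseline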;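 further: each well's signal is peak minus trough fluorescence divided by its pre-addition baseline; 0% = buffer wells and 100% = ionomycin wells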
YFP-HEK293 quench: acts in parental YFP-HEK293 cells lacking TMEM16A, counter-screen; shares compounds with TMEM16A inh; iodide YFP quench, ionomycin; YFP ratio F(max-min)/F0 at 10 µM; 2,300 tested, under 10 active; AID 652233;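 active means yellow fluorescent protein signal ratio exceeding the buffer control mean by over 5 SD of those controls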;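 further: ratio is mean of duplicate wells from kinetic YFP trace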
ClC-1 inh: blocks the rat ClC-1 voltage-dependent chloride channel; CHO ClC-1-YFP, iodide influx fluorescence quench; iodide control reads 0, buffer control 100; 2,300 tested, under 10 active; ratio percent, % at 10 µM; AID 652236; shares compounds with TMEM16A inh;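 active means duplicate-mean ratio percent above the mean of iodide-only control wells, which defines zero, plus 5 of their SD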;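 further: higher percent means stronger block of ClC-1 iodide influx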
An asterisk follows results filed as active; i = inactive; . = no result shown. Most compounds without a hit are left out; they make up all but 3.4% or so of the library.

SMILES	MEKK2 WT-MEK5	TMEM16A act	NTR1 agonist	MEKK3 PB1 HTS	TMEM16A inh	MEKK2mut PB1 HTS	TMEM16A reconf	HEK293 Ca mobil	YFP-HEK293 quench	ClC-1 inh
CCOC(=O)C1=C(COC(=O)c2cc(S(=O)(=O)N(C)C)ccc2C)NC(=O)NC1C (stereo unspecified)	.	i	0	.	.	.	.	.	.	.
C=CCOc1ccc(C2C(C(=O)c3ccco3)=C(O)C(=O)N2CCCN(CC)CC)cc1 (stereo unspecified)	109	i	1	108	25*	5	i	i	-0.97	-20
COCCNc1ccc([N+](=O)[O-])cc1C(=O)Nc1cccc(C)n1	100	i	-1	102	i	1	.	.	.	.
COc1ccccc1OCc1ccc(C(=O)Nc2ccncc2)o1	110	i	2	105	100*	13	34%*	i	-0.84	-7
Cc1cc(C)c(C)c(S(=O)(=O)NCc2ccncc2)c1C	107	i	1	104	25*	3	26%*	i	-1	-14
CC(C)c1nc(SCC(=O)Nc2nc3c(s2)CCCC3)c2ccccc2n1	.	i	5	.	25*	.	i	i	-1.1	-10
CC1Cc2ccccc2N1C(=O)CN1CCC(C(N)=O)CC1 (stereo unspecified)	66	i	-1	62	i	-27	.	.	.	.
COc1ccc(S(=O)(=O)N2CCOCC2)cc1NC(=O)c1sccc1C	.	i	1	.	.	.	.	.	.	.
CCOC(=O)Cc1ncccc1C(=O)Nc1ccc(Oc2ccccc2)cc1	93	i	1	97	i	-4	.	.	.	.
CC(C)[C@H](NC(=O)N1CCn2c1nc1ccccc12)C(=O)NCC1CCCO1 (stereo partly specified)	100	i	1	100	i	-4	.	.	.	.
Cc1ccc(OCc2nc(C#N)c(NCc3ccc4c(c3)OCO4)o2)cc1	103	i	4	108	25*	2	16%*	i	-1.1	-8
COc1ccc(CNC(=O)CCc2c[nH]c3ccccc23)cc1	90	i	-1	95	100*	-13	i	i	-1.1	-10
Cc1ccc(Cn2nc3c4cc(F)ccc4n(Cc4ccc(F)cc4)cc-3c2=O)cc1	99	i	0	96	.	-2	.	.	.	.
CCCCOc1ccc(C(=O)NCC(=O)NCCOc2ccccc2)cc1	.	i	3	.	i	.	.	.	.	.
COCCN(C(=O)CSc1nncn1-c1ccccc1)c1c(N)n(Cc2ccccc2)c(=O)[nH]c1=O	99	i	1	101	i	-1	.	.	.	.
O=C(OCC(=O)N1CCN(c2ccccc2)CC1)c1ccccc1[N+](=O)[O-]	.	i	2	.	i	.	.	.	.	.
COc1ccccc1CC(=O)N(Cc1ccccc1)c1cccc(C)c1	103	i	2	103	100*	6	i	i	-1.2	-3
COc1ccc(N2CCN(C(=O)c3ccc(Cl)c(S(=O)(=O)N4CCCC4)c3)CC2)cc1	79	i	0	96	i	-12	.	.	.	.
CCCCCCCn1c(=O)c(C(=O)OC)c(N)c2ccccc21	103	i	5	99	25*	-7	43%*	i	-0.87	-25
CCN(CC)S(=O)(=O)c1cccc(C(=O)Nc2ccc(C#N)cc2)c1	100	i	-1	99	100*	0	i	i	-1.1	-20
CN(CCOc1ccc(-c2ccn(S(=O)(=O)c3c(Cl)cccc3Cl)n2)cc1)c1ccccn1	97	i	-2	100	i	-6	.	.	.	.
COc1ccccc1NC(=O)Cc1ccc(-c2ccccc2)cc1	99	i	0	99	25*	-8	i	i	-0.99	-10
O=C(Nc1nnc(-c2cccs2)o1)c1cccc(F)c1	115	i	4	114	i	13	.	.	.	.
O=C(NCCn1cc(SCc2ccccc2)c2ccccc21)c1ccccc1F	104	i	2	112	25*	8	i	i	-1.2	-10
CC(NC(=O)CSc1nnc2n1CCCCC2)c1ccccc1Cl (stereo unspecified)	.	i	0	.	.	.	.	.	.	.
SMILES	MEKK2 WT-MEK5	TMEM16A act	NTR1 agonist	MEKK3 PB1 HTS	TMEM16A inh	MEKK2mut PB1 HTS	TMEM16A reconf	HEK293 Ca mobil	YFP-HEK293 quench	ClC-1 inh
COc1ccc(NC(=O)c2ccc(Cc3ccc(C)cc3)o2)cc1	98	i	-2	96	25*	2	i	i	-1.2	6
CC(C)CCn1nnnc1CN1CCN(c2ccccc2)CC1	84	i	-2	83	i	-28	.	.	.	.
Cc1nn(-c2nc(-c3ccco3)cc(C(F)(F)F)n2)c(C)c1Br	99	i	0	98	25*	-6	i	i	-1	-2
O=C(Nc1cccc(F)c1)N1CCN(C(=O)c2ccco2)CC1	103	i	0	97	i	-5	.	.	.	.
COc1ccc(C(=O)N2CCCC(c3nc(-c4cccs4)no3)C2)cc1 (stereo unspecified)	106	i	3	105	25*	7	i	i	-1.1	-8
Clc1ccc(CSC2=NCCCN2)cc1Cl	106	i	0	102	i	4	.	.	.	.
COc1cc(C(=O)ON=C2C(C)=CC(=O)C=C2C)cc(OC)c1OC	96	i	-1	102	100*	2	i	i	-0.94	0
CCOc1cc(CNc2ccccc2)cc(Br)c1OCC(=O)NC(C)(C)C	104	i	11	107	25*	7	i	i	-0.89	-4
CC(C)[C@H](NC(=O)c1ccccc1)C(=O)OCC(=O)/C=C1/N(C)c2ccccc2C1(C)C	101	i	4	113	25*	0	22%*	i	-1.3	2
Nc1nc(N)n(-c2ccccc2)c(=Nc2ccccc2)n1	104	i	-1	104	i	8	.	.	.	.
CCOc1ccc(-n2c(=S)sc3c(=O)[nH]c(SCC(=O)C(C)(C)C)nc32)cc1	82	i	4	103	100*	-11	34%*	i	-0.98	-17
CC(=O)c1cccc(NC(=O)CCC(=O)Oc2ccc(C)cc2)c1	104	i	0	101	i	0	.	.	.	.
